The whole screen tested about 16,000 compounds, of which about 5,100 (32%) were called active. Inconclusive results (about 25%) are left out. The list shows a part of the results. A number with no mark means an inactive call. The call rests on the fitted dose curve; in most records, active means well fitted curve in the direction sought with a large enough effect; inconclusive means small, poorly fitted or top-dose-only effect, or effect the other way; inactive means no such curve, though single readings can be large or run the other way.
On the % scale 0 is the no-effect control and ±100 the full control effect.

Sequence of Cytochrome P450 3A4 (Homo sapiens) (P08684 whole entry, looked up): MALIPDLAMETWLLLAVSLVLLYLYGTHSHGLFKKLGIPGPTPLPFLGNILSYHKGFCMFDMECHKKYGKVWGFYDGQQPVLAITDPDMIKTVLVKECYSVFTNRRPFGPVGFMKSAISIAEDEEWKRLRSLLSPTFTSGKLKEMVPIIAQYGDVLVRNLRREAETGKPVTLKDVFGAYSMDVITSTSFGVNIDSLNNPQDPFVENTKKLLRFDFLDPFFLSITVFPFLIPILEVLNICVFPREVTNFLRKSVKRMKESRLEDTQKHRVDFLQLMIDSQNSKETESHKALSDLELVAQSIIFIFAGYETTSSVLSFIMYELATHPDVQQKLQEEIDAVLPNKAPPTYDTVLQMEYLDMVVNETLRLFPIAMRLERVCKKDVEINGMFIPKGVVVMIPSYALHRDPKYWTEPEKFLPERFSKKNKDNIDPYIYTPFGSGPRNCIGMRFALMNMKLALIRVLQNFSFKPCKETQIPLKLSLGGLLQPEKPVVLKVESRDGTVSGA

The experiment concerns the target Cytochrome P450 3A4 (Homo sapiens) (UniProt P08684). In words: Cytochrome panel assay with activity outcomes. The conditions noted are these: recombinant CYP, pro-luciferin dealkylation, luminescence, p450-cyp3a4; series mostly up to 57.1 µM; activity, negative = inhibition: at the top concentration.
As for `Cc1ccc(C(=O)N2CCN(C3c4cccc5cccc(c45)C3NS(=O)(=O)c3ccccc3)CC2)cc1` (stereo not drawn), the concentration at half-maximal activity (AC50) is 0.0355 µM (active).
Turning to `CCCNC(=O)OC[C@@H]1O[C@H](c2ccccc2)C=C[C@@H]1Oc1ccc(OC)cc1`, the AC50 was 3.98 µM (active).
In the case of `OCCCSCCO`, the activity, negative = inhibition is -9.23% [at 11.4 µM].
Take `Cc1nc2cnc(N3CCN(C)CC3)nc2n(-c2ccccc2)c1=O`: the “activity, negative = inhibition” value is -12.7%.
Turning to `COc1ccc(NC(=O)c2cc3n(n2)C(C(F)(F)F)CC(c2ccc4c(c2)OCO4)N3)cc1OC` (stereo not drawn), the “activity, negative = inhibition” value was -24.1%.
`COCCN1C(=O)C(=O)/C(=C(/O)c2cccc(OC)c2)C1c1ccco1` (stereo not drawn): the “activity, negative = inhibition” value is -0.898%.
As for `O=C(NCCCn1ccnc1)Nc1ccc(Cl)cc1`, the AC50 was 0.398 µM (active).
On to `C[N+]1(CCOc2ccc([N+](=O)[O-])cc2)CCOCC1`, for which the “activity, negative = inhibition” value was -1.53%.
`CC1(C)Oc2cc(N)c([N+](=O)[O-])cc2O1`: the “activity, negative = inhibition” value is -22%.
As for `CC(C)C(=O)NCCn1ccc2ccccc21`, the concentration at half-maximal activity (AC50) is 12.6 µM (active).
Turning to `O=C(CN1CCN(CC(=O)Nc2ccccc2Cl)CC1)Nc1ccc2c(c1)OCCO2`, the concentration at half-maximal activity (AC50) is 14.1 µM (active).
Still for that read-out and setting: then `CNc1nc(C)cc(C)c1S(=O)(=O)c1ccc(Cl)cc1`, with 4.47 µM (active); and `O=S(=O)(N/N=C\c1ccc2c(c1)OCO2)c1ccc(Cl)cc1`, with 3.98 µM (active); and `CCCCn1c(SCC(=O)Nc2nccs2)nc2ccccc2c1=O`, with 3.16 µM (active).
On the same count and under the same terms, the result for `Cc1noc(C)c1C(=O)N1CCC[C@@]2(CCN(C(=O)Nc3cccc(F)c3)C2)C1` reads 5.01 µM (active).
On to `c1ccc([C@H](CCN2CCCC2)c2ccccn2)cc1`, for which the activity, negative = inhibition is -2.32% [at 11.4 µM].
For `CON(C)C(=O)c1nnc2c(n1)[nH]c1ccccc12`, the activity, negative = inhibition is -23% [at 11.4 µM].
Still for that read-out and setting: then `Fc1ccc2c(c1)C1C=CCC1C(c1cc3c(cc1Br)OCO3)N2` (stereo not drawn), with -4.14% [at 2.29 µM].
Regarding `CCC(=O)[C@@H](c1ccccc1)c1ccccn1`, the activity, negative = inhibition was -1.45% [at 11.4 µM].
On the same count and under the same terms, then `Cc1cc(C(=O)NCc2ccccc2)no1`, with -13.3%.
As to `O=C(CSc1nnc(CNc2ccc(F)cc2)o1)N1c2ccccc2Sc2ccccc21`, the AC50 was 7.08 µM (active).
On to `Cn1c(-c2ccc(F)cc2)cnc1NCc1ccc(F)cc1`, for which the “activity, negative = inhibition” value is 21.4%.
As to `Cc1c(Cl)c([N+](=O)[O-])nn1CC(=O)Nc1c(C)n(C)n(-c2ccccc2)c1=O`, the AC50 entry is “inactive”.
Consider `COc1ncc2nc(-c3cn(C)c4ccccc34)c(=O)n(CCC#N)c2n1`, for which the concentration at half-maximal activity (AC50) was 6.31 µM (active).
On the same count and under the same terms, then `CC1(C)Cc2c(C#N)c(SCc3ccccc3)nc(N3CCOCC3)c2CO1`, with 25.1 µM (active).
The same measure, in the same setting: the result for `Cc1ccc2c(C)nc(Nc3nc(CSc4nc5ccccc5[nH]4)cc(=O)[nH]3)nc2c1` reads 2.82 µM (active).
Turning to `COc1ccc(CCNC(=O)CC(NS(=O)(=O)c2ccc(NC(C)=O)cc2)C(C)C)cc1OC` (stereo not drawn), the half-maximal activity concentration (AC50) is 15.8 µM (active).
In the case of `CCOC(=O)c1[nH]c(C)c(C)c1C`, the “activity, negative = inhibition” value is -10.8%.
`O=S(=O)(c1ccc(Cl)s1)N1CCc2ccccc2C1`: the “activity, negative = inhibition” value is 17.9%.
Turning to `NS(=O)(=O)c1cccc2c1c([N+](=O)[O-])cc1[nH]c(=O)c(=O)[nH]c12`, the “activity, negative = inhibition” value was -7.86%.
For the compound `CCn1c(SCC(=O)NC2CCCc3ccccc32)nnc1-c1cccs1` (stereo not drawn), the AC50 was 2.82 µM (active).
Regarding `O=C(COC(=O)c1ccccc1Nc1cccc(C(F)(F)F)c1)NCc1ccco1`, the half-maximal activity concentration (AC50) was 22.4 µM (active).
As for `CCNc1ncc2nc(C)c(=O)n(C3CC3)c2n1`, the “activity, negative = inhibition” value was -24.2%.
`O=c1[nH]c(=O)c2nc3ccccc3nc2[nH]1`: the “activity, negative = inhibition” value was -9.44%.
On the same count and under the same terms, then `COc1cc(NC(=O)COC(=O)c2nc3nc(C)cc(C)n3n2)cc(OC)c1`, with 20% [at 2.29 µM].
Consider `Clc1ccc(C2=C3CCCCn4c(-c5ccccc5)c[n+](c43)C2)cc1`, for which the “activity, negative = inhibition” value is -17%.
As for `CN(Cc1ccco1)c1nc(-c2cccc(C#N)c2)nc2ccccc12`, the concentration at half-maximal activity (AC50) was 12.6 µM (active).
Consider `O=C1CC(N2CCN(CCc3ccccn3)CC2)C(=O)N1c1ccc(Cl)cc1` (stereo not drawn), for which the “activity, negative = inhibition” value is -14.5%.
Still for that read-out and setting: then `COc1cc2c(cc1OC)/C(=C/C(=O)N1CCOCC1)NC(C)(C)C2`, with 9.97%.
Regarding `Cc1cc(NC(=O)CSc2nnc(-c3ccccc3)n2Cc2ccco2)no1`, the AC50 was 15.8 µM (active).
For `N#Cc1c(N)nc2c(c1-c1cccc(O)c1)CCCCCC2`, the AC50 is 4.47 µM (active).
Still for that read-out and setting: then `COC(=O)C1C(=O)C2=C(CC1C)NC(=O)CC2c1cccc(C)c1` (stereo not drawn), with 14.1 µM (active).
Take `CN1CCc2c(cc(O)c(O)c2Cl)[C@H](c2cccc(Cl)c2)C1`: the “activity, negative = inhibition” value was 19.4%.
`COc1cccc(C(CC(=O)Nc2cccc3ccccc23)NC(=O)c2ccccc2)c1` (stereo not drawn): the concentration at half-maximal activity (AC50) was 2.24 µM (active).
Regarding `CCOC(=O)C1CCN(Cc2cnc(Oc3ccc(OC)cc3)s2)CC1`, the “activity, negative = inhibition” value is 9.79%.
Turning to `CCOC(=O)C1CCN(C(=O)c2ccccc2NC(C)=O)CC1`, the “activity, negative = inhibition” value was -0.79%.
The same measure, in the same setting: the result for `O=c1[nH]c2cc(Cl)ccc2c(O)c1-c1cccc(Oc2ccccc2)c1` reads -19.3%.
Turning to `CCn1c(SCC(=O)N/N=C/C=C\c2ccccc2[N+](=O)[O-])nnc1-c1ccccc1`, the AC50 is 12.6 µM (active).
Turning to `COc1cc2c(cc1OC)CN(C(=S)Nc1ccccc1)CC2`, the AC50 was 12.6 µM (active).
Turning to `COc1ccc(-n2c(=O)c(-c3cccc(F)c3)nc3cncnc32)cc1`, the half-maximal activity concentration (AC50) was 20 µM (active).
As for `C(=Nc1cnc2ccccc2c1)c1ccc2ccccc2n1`, the activity, negative = inhibition is -12.4% [at 11.4 µM].
On to `Cc1cccc(NC(=O)C2CCN(S(=O)(=O)c3cccc4nsnc34)CC2)n1`, for which the “activity, negative = inhibition” value was -13.5%.
Take `NS(=O)(=O)c1cc2c(cc1Cl)=NC(CCC(=O)O)=NS=2(=O)O`: the activity, negative = inhibition is 15.3% [at 11.4 µM].
For `N[C@H](C(=O)O)[C@@H](O)c1cnc[nH]1`, the activity, negative = inhibition is -12.3% [at 11.4 µM].
Take `O=C(NCCN1CCOCC1)c1nn2c(c1Cl)NC(c1ccccc1)CC2C(F)(F)F` (stereo not drawn): the concentration at half-maximal activity (AC50) was 7.08 µM (active).
For the compound `Cc1ccc(S(=O)(=O)N(CC(=O)N2CCN(c3ccc(F)cc3)CC2)C2CCCCC2)cc1`, the AC50 is 1 µM (active).
Take `COc1cc(C(=O)NCC(c2cccnc2)N2CCN(C)CC2)cc(OC)c1OC` (stereo not drawn): the “activity, negative = inhibition” value is -2.25%.
Consider `O=[N+]([O-])c1cccc(-c2nc(-c3ccccc3)c(-c3cccs3)[nH]2)c1`, for which the activity, negative = inhibition was -13.1% [at 2.29 µM].
Consider `Cc1ccccc1/C=C1\OC(=O)c2ccccc21`, for which the “activity, negative = inhibition” value was -28.4%.
With `N#CCSc1nc2ccc(N3CCCCC3)cc2c(=O)n1Cc1ccccc1`, the half-maximal activity concentration (AC50) was 7.08 µM (active).
Regarding `Fc1cc2nc(-c3ccncc3)[nH]c2cc1F`, the concentration at half-maximal activity (AC50) is 1.41 µM (active).
On the same count and under the same terms, the result for `c1nc(NC2CCNCC2)c2cc(-c3ccc4c(c3)OCO4)ccc2n1` reads 25.1 µM (active).
Take `COc1ccc(NC(=O)N2CC3(CCN(C(=O)c4c(C)noc4C)CC3)C2)cc1`: the “activity, negative = inhibition” value is -24.2%.

In general, AC50 refers to the concentration giving half of the maximal activity seen.

For the origin of these results see PubChem BioAssay AID1851 (National Center for Advancing Translational Sciences (NCATS), 2009).
